Consider 34 molecules from PubChem BioAssay (NCATS).

Records with an inconclusive call do not appear. Entries that show only a call come without a potency. Active and inactive are the calls of the source. The call rests on the fitted dose curve; in most records, active means well fitted curve in the direction sought with a large enough effect; inconclusive means small, poorly fitted or top-dose-only effect, or another doubt; inactive means no such curve, though single readings can be large; an effect the other way counts as inactive or inconclusive.

Test [1] can be described thus: qHTS for inhibitors of adenylyl cyclases using a fission yeast platform: a pilot screen against the NCATS LOPAC library (AID 1347410). The method, boiled down:
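GFP from fbp1-GFP reporter, read by Acumen laser cytometry, indicates AC inhibition in fission yeast expressing AC9, GNAS and PDE4D2. Cells grown 18 h in the dark at 30C with compounds, final up to 57 uM.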
For orientation: qHTS replaces the single test concentration by a dilution series.

Test [2] can be described thus: qHTS to identify inhibitors of the type 1 interferon - major histocompatibility complex class I in skeletal muscle: primary screen against the NCATS Mechanism Interrogation Plate v5.0 (MIPE) Libary (AID 1347411). Further: nearly all actives have a fitted effect of over 65% in size. Further: potency means the concentration at half of the fitted maximal effect. The method, boiled down:
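Seed engineered human myoblasts (HLA-B HiBit) in medium without dexamethasone containing 4 ng/ml IFN-beta; after 1 hr add compound titrations (top 46 uM final). Incubate 24 hrs at 37 C, lyse 10 min with HiBiT reagent, read luminescence.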

A short description of test [3]: Validation qHTS assay for inhibitors of Activation Induced Cytidine Deaminase (AID): UDG Counterscreen signal (AID 1347427). The method, boiled down:
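Fluorescence at 560 nm excitation, 665 nm emission reports UDG signal after 250 mM NaOH (2x) addition and 30 min. Enzymes (AID 1 uM, UDG 2 U/mL, at 4/3x) preincubated 10 min with compound, then 4 h with 4x 250 nM DJC20/DJC23 substrate at room temperature.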

Test [4] has as its target Single-stranded DNA cytosine deaminase (Homo sapiens) (UniProt Q9GZX7). The test is described as follows: Validation qHTS assay for inhibitors of Activation Induced Cytidine Deaminase (AID): AID signal (AID 1347429). Further: potency means the concentration at half of the fitted maximal effect. The method in brief: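 Steps: dispense AID with UDG; pin-transfer compound up to 114 uM final; add DJC20/DJC23 substrate and hold 4 hr at room temperature; add NaOH, hold 30 min; read FRET signal (540/590 nm).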

A short description of test [5]: Primary qHTS for inhibitors of La Crosse Virus (LACV) - induced cell death in SH-SY5Y cells (AID 1508616).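 Further: top concentration of the series differs between compounds; higher means more rescue of cells from virus-induced death.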 The method, boiled down:
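SH-SY5Y, 6000 cells/well; cpd via pin tool in DMSO; LACV 0.01 MOI; 6 d 37C 5% CO2; ATPLite, 5 min RT; luminescence normalized to ±virus DMSO controls.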

A short description of test [6]: qHTS to identify inhibitors of the type 1 interferon - major histocompatibility complex class I in skeletal muscle: primary screen against the NCATS Pharmaceutical Collection (AID 1347407).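 Further: luminescence of HiBiT knocked into endogenous HLA-B as interferon-induced MHC class I level.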 The method in brief: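 Compounds […] were added to CRISPR-engineered HLA-B-HiBiT C25cl48 human myoblasts with 4.0 ng/ml IFN-beta. After 24 hrs at 37 C, cells were lysed and HiBiT luminescence measured.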

Test [7] concerns the target Protein phosphatase 1D (Homo sapiens) (UniProt O15297). Briefly: RapidFire Mass Spectrometry qHTS Assay for Modulators of WT P53-Induced Phosphatase 1 (WIP1) (AID 1347424).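 Further: amount of dephosphorylated VEPPL-S-QETFS peptide product formed by WIP1; series mostly up to about 63 µM.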 The method in brief: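 Mass-spectrometric measurement of dephosphorylated peptide after a 5 min room-temperature reaction of 10 nM WIP1 with 2 uM phosphopeptide, following 1 h compound preincubation in 30 mM MgCl2 buffer.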

Test [8] shares this target. Briefly: Rhodamine-PBP qHTS Assay for Modulators of WT P53-Induced Phosphatase 1 (WIP1) (AID 1347425). The method, boiled down: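 The read-out is the change in Rhodamine-PBP fluorescence (f1 - f0, ex 525/em 598 nm) as Pi is released, read each minute for 11 min. Final reaction: 5 nM WIP1, 10 uM phosphopeptide VEPPL-pS-QETFS, 10 uM Rh-PBP, 50 mM Tris-HCl pH 7.5, 30 mM MgCl2. Compound was preincubated with enzyme for 1 hour at room temperature.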

Protein phosphatase 1D (Homo sapiens), sequence (O15297 whole entry, looked up): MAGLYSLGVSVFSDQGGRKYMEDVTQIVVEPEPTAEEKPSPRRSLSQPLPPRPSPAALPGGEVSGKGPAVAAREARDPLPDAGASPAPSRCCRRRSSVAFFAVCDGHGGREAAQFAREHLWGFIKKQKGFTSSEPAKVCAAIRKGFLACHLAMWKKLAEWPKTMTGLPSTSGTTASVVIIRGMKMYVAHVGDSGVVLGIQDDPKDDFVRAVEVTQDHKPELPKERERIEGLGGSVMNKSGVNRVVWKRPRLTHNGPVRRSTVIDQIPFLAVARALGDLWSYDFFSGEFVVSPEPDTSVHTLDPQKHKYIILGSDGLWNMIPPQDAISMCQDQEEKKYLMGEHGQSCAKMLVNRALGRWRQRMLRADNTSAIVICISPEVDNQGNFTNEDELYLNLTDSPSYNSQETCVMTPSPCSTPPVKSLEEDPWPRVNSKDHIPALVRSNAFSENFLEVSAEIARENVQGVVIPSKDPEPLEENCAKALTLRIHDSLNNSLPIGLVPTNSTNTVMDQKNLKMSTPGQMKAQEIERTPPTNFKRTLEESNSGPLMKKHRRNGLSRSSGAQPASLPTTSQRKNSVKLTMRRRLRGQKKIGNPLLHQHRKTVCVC
Single-stranded DNA cytosine deaminase (Homo sapiens), sequence (Q9GZX7 whole entry, looked up): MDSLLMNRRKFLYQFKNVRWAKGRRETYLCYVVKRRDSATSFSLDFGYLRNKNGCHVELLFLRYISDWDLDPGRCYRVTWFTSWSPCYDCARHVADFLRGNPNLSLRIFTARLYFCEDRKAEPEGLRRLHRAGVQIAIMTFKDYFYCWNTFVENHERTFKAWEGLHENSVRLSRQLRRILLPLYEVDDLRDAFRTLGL

Take `Clc1ccc(C(c2ccc(Cl)cc2)n2cc[n+](CC(OCc3ccc(Cl)cc3Cl)c3ccc(Cl)cc3Cl)c2)cc1` (centres undefined): the outcome in test [1], in test [3] and in test [5] was inactive. The Potency in test [2] was 16.5 µM (active). The Potency entry in test [4] was “inactive”.

Take `COc1cccc2c1CCCC2CCCN1CCN(C2CCCCC2)CC1` (centres undefined): the Potency entry in test [2] was “inactive”.

`O=C(Nc1cc(Cl)cc2c1[nH]c1cnccc12)c1cccnc1`: the Potency result in test [2] is “inactive”.

As for `CC(C)(C)OC(=O)N[C@H]1CCCCCC=C[C@@H]2C[C@@]2(C(=O)NS(=O)(=O)C2CC2)NC(=O)[C@@H]2C[C@@H](OC(=O)N3Cc4cccc(F)c4C3)CN2C1=O`, the Potency result in test [2] is “inactive”.

As for `O=C(N[C@@H](c1ccccc1)[C@@H]1CCCCN1)c1cccc(C(F)(F)F)c1Cl`, in test [2], the Potency entry was “inactive”.

As for `O=C(O)c1cc(-c2ccccc2)nc2ccccc12`, the Potency entry in test [6] was “inactive”. Further, the molecule was called inactive in test [7], in test [8] and in test [5].

With `CC(C)C(C)C=CC(C)C1CCC2C3=CC=C4CC(O)CCC4(C)C3CCC21C` (centres undefined), in test [2], the Potency entry is “inactive”.

On to `c1ccc2c(-c3cnn4cc(-c5ccc(N6CCNCC6)cc5)cnc34)ccnc2c1`, for which the Potency in test [2] was 7.39 µM (active).

Turning to `CC(C)C[C@H](CC(=O)O)C(=O)N[C@@H](Cc1c[nH]c2ccccc12)C(=O)N[C@@H](C)c1ccccc1`, the Potency entry in test [2] was “inactive”.

As to `C[C@H](NC(=O)C(=O)Nc1ccccc1C(C)(C)C)C(=O)N[C@@H](CC(=O)O)C(=O)COc1c(F)c(F)cc(F)c1F`, the Potency in test [2] is 13.1 µM (active).

For the molecule `O=c1cc(N2CCOCC2)oc2c(-c3cccc4c3sc3ccccc34)cccc12`, in test [2], the Potency result is “inactive”.

As for `COc1cc2c(cc1OC)CN(CCc1ccc(NC(=O)c3cc(OC)c(OC)cc3NC(=O)c3cnc4ccccc4c3)cc1)CC2`, the Potency result in test [2] was “inactive”.

For the molecule `CN(C)c1cc(NC(=O)CNC(C)(C)C)c(O)c2c1C[C@@H]1C[C@H]3[C@H](N(C)C)C(=O)C(C(N)=O)=C(O)[C@@]3(O)C(=O)C1=C2O`, in test [6], the Potency result is “inactive”. Besides, in test [5], the result was inactive.

Turning to `COc1ccc(-n2c(C)c([N+](=O)[O-])c3ccc(O)cc32)cc1`, in test [2], the Potency entry was “inactive”.

Consider `N#C[C@H]1C[C@H]2C[C@@H]2N1C(=O)[C@@H](N)C12CC3CC(CC(O)(C3)C1)C2`, for which the Potency entry in test [6] is “inactive”. Moreover, the result in test [7], in test [8] and in test [5] was inactive.

Regarding `CNC(=O)c1ccc2cc(C3(O)CCn4cncc43)ccc2c1` (centres undefined), the Potency entry in test [2] is “inactive”.

Regarding `NC(N)=Nc1nc(CSCC/C(N)=N/S(N)(=O)=O)cs1`, the molecule was called inactive in test [1], in test [7], in test [8], in test [3] and in test [5]. For the same molecule, in test [4], the Potency result was “inactive”.

On to `O=c1cc(-c2cccc3c2Sc2ccccc2S3)oc(N2CCOCC2)c1`, for which the Potency result in test [2] is “inactive”.

As for `O=c1cc(-c2ccc(O)cc2)oc2cc(O)cc(O)c12`, the result in test [1], in test [3] and in test [5] was inactive. In addition, the Potency result in test [4] is “inactive”.

Consider `Cc1nc(N)sc1-c1ccnc(Nc2ccc(N3CCOCC3)cc2)n1`, for which the Potency in test [2] was 3.7 µM (active).

On to `CC1(C)CCC2=C(O1)c1ccccc1C(=O)C2=O`, for which the molecule was called inactive in test [1]. For the same molecule, the Potency in test [4] was 7.08 µM (active).

Turning to `C[C@@H](O)[C@H]1C(=O)N2C(C(=O)O)=C(S[C@@H]3CN[C@H](C(=O)N(C)C)C3)[C@H](C)[C@H]12`, the Potency entry in test [6] is “inactive”. Also, the result in test [7], in test [8] and in test [5] was inactive.

Consider `O=C(O)Cc1cccc2ccccc12`, for which the Potency entry in test [6] is “inactive”. The call in test [7], in test [8] and in test [5] was inactive.

As to `CC(C)(C)c1ccc(C(O)CCCN2CCC(C(O)(c3ccccc3)c3ccccc3)CC2)cc1` (centres undefined), the outcome in test [1], in test [7], in test [8], in test [3] and in test [5] was inactive. For the same molecule, the Potency result in test [4] is “inactive”.

As to `OC[C@@H](O)[C@H](O)[C@H](O)[C@@H](O)CO`, in test [6], the Potency result is “inactive”. Also, the molecule was called inactive in test [7], in test [8] and in test [5].

Regarding `CC(C)(C)c1cc(C(=O)O)c(NC(=O)Nc2ccc3[nH]ncc3c2)s1`, the Potency result in test [2] was “inactive”.

As for `CCN(CC)CCNC(=O)c1ccc(N)cc1`, the call in test [1], in test [7], in test [8] and in test [5] was inactive.

In the case of `O=C(O)CCC1CCC(c2cc(F)ccc2F)(S(=O)(=O)c2ccc(Cl)cc2)CC1` (centres undefined), the Potency result in test [2] is “inactive”.

Consider `CC/C(=C(\c1ccccc1)c1ccc(OCCN(C)C)cc1)c1ccccc1`, for which the outcome in test [1], in test [7], in test [8], in test [3] and in test [5] was inactive. For the same molecule, the Potency in test [2] was 30.1 µM (active). Further, the Potency result in test [4] is “inactive”.

Consider `CCCNC(=O)NS(=O)(=O)c1ccc(Cl)cc1`, for which the outcome in test [1], in test [7], in test [8], in test [3] and in test [5] was inactive. Besides, in test [4], the Potency entry is “inactive”.

Regarding `O=C1C[C@@H](c2ccc(O)cc2)Oc2cc(O)cc(O)c21`, in test [2], the Potency result is “inactive”.

With `NC(=O)c1cnc(-c2ccc(C3(N)CCC3)cc2)c(-c2ccccc2)c1`, the Potency result in test [2] is “inactive”.

For `CCCCCN(C)CCC(O)(P(=O)(O)O)P(=O)(O)O`, in test [3], the result was inactive. For the same molecule, in test [4], the Potency entry was “inactive”.

As for `CC(C)OC(=O)C(C)(C)Oc1ccc(C(=O)c2ccc(Cl)cc2)cc1`, the result in test [3] was inactive. For the same molecule, in test [4], the Potency entry was “inactive”.
